We go through nine compounds from PubChem BioAssay (NCI).

The panel holds about 83,000 compounds, 20% with a hit somewhere; the sample as a whole holds those more often.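 Activity criterion: percent growth below 10, measured after cells in 96-well plates were exposed to a single compound concentration for 48 hours.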 Unmarked numbers belong to inactive results. Activity calls are given as the source filed them.

Among the test systems are HCT-15 colon; HT29 colon; SNB-19 CNS; U251 CNS; PC-3 prostate; SK-MEL-5 melanoma; UACC-62 melanoma; LOX IMVI melanoma; EKVX NSCLC; SN12C renal; UO-31 renal; TK-10 renal; ACHN renal; CAKI-1 renal; A498 renal; CCRF-CEM leukemia; MOLT-4 leukemia; SK-MEL-2 melanoma; SK-MEL-28 melanoma.
Assay in all cases: NCI-60 one-dose screen, 48 h (100 = growth as untreated, 0 = no growth, -100 = all killed)
What all share (conditions): 10 µM unless noted

Turning to `CCN(CC)CCOC(=O)C(c1ccccc1)(c1ccccc1)C(C)C`, the growth in the assay on HCT-15 colon was 95.9%; in the assay on HT29 colon, 61.4%; with SNB-19 CNS it was 97.1%; in the assay on U251 CNS it was 87.2%; in the assay with PC-3 prostate it was 69%; in the assay with SK-MEL-5 melanoma, 90.6%. The growth with UACC-62 melanoma is 100%; in the assay on LOX IMVI melanoma, 71.5%; in the assay with EKVX NSCLC, 81.6%; in the assay on SN12C renal, 88.1%; with UO-31 renal, 51.7%; with TK-10 renal, 91.6%. Moreover, the growth with ACHN renal is 92.8%; with CAKI-1 renal, 66.8%; in the assay on A498 renal, 70.5%; in the assay with CCRF-CEM leukemia, 86.4%; in the assay with MOLT-4 leukemia, 86.7%.
As to `CCCCN(CCCC)C(=N)c1ccnc2ccccc12`, the growth with HCT-15 colon was 101%; in the assay with HT29 colon, 89.1%; in the assay on SNB-19 CNS, 115%; in the assay on U251 CNS it was 107%; in the assay with PC-3 prostate, 105%; in the assay on SK-MEL-5 melanoma, 119%. The growth is 111% in the assay on UACC-62 melanoma; 101% with LOX IMVI melanoma; 104% in the assay on EKVX NSCLC; 113% in the assay on SN12C renal; 89.7% with UO-31 renal; 105% with TK-10 renal. Moreover, the growth was 109% in the assay with ACHN renal; 108% in the assay on CAKI-1 renal; 90.6% in the assay with A498 renal; 8.24% (active) in the assay with CCRF-CEM leukemia; 42.6% with MOLT-4 leukemia.
As for `COc1cc(Nc2nc(N[C@H]3CCCC[C@@H]3N)nc3cc[nH]c(=O)c23)cc(OC)c1`, the growth in the assay on HCT-15 colon is 60.9%; with HT29 colon, 7.69% (active); in the assay on SNB-19 CNS, 37.4%; in the assay with U251 CNS, 44.3%; in the assay with PC-3 prostate it was 44.6%; with SK-MEL-5 melanoma it was 57.7%. The growth in the assay on UACC-62 melanoma is 41.2%; in the assay on LOX IMVI melanoma, -66.8% (active); in the assay with SK-MEL-2 melanoma it was 41.7%; in the assay on SN12C renal it was 33.2%; in the assay with UO-31 renal, 47.7%; in the assay with TK-10 renal, 66.5%. In addition, the growth was 44.7% in the assay on ACHN renal; 51.4% with CAKI-1 renal; 12.4% with A498 renal; -2.71% (active) in the assay on CCRF-CEM leukemia; 3.76% (active) in the assay with MOLT-4 leukemia.
In the case of `Cc1ccc(S(=O)(=O)/C(=C\c2ccc(Cl)cc2)C(=O)c2ccccc2)cc1`, the growth in the assay with HCT-15 colon was 100%; in the assay with HT29 colon, 123%; in the assay on SNB-19 CNS, 95.7%; in the assay with U251 CNS, 102%; in the assay with PC-3 prostate it was 96.4%; in the assay with SK-MEL-5 melanoma it was 103%. For the same compound, the growth was 101% in the assay with UACC-62 melanoma; 104% with LOX IMVI melanoma; 100% in the assay with SK-MEL-28 melanoma; 98.9% with SN12C renal; 90.1% in the assay with UO-31 renal; 124% in the assay with TK-10 renal. Moreover, the growth in the assay with ACHN renal was 109%; in the assay with CAKI-1 renal it was 87.3%; with A498 renal, 99.4%; in the assay on CCRF-CEM leukemia, 97.7%; in the assay with MOLT-4 leukemia, 99.1%.
`CCN(CC)c1ccc2[nH]c3c(C(N)=O)cc(=O)c(=O)c=3oc2c1`: the growth in the assay with HCT-15 colon was 1.73% (active); in the assay on HT29 colon it was 5.89% (active); with SNB-19 CNS it was 17.6%; with U251 CNS, -4.95% (active); in the assay on PC-3 prostate, 13.4%; with SK-MEL-5 melanoma, -84.7% (active). Moreover, the growth with UACC-62 melanoma was -24.4% (active); in the assay on LOX IMVI melanoma it was 3.27% (active); in the assay on SK-MEL-2 melanoma, -19.4% (active); with EKVX NSCLC, -10.4% (active); in the assay on SN12C renal, -4.55% (active); in the assay with UO-31 renal, -28.8% (active). Further, the growth in the assay with TK-10 renal was 2.91% (active); in the assay with ACHN renal, -8.77% (active); with CAKI-1 renal, -33.2% (active); with A498 renal, 46.2%; with MOLT-4 leukemia, 1.5% (active).
On to `Brc1ccc(-c2[nH]ncc2-c2c[nH]c3ccccc23)cc1`, for which the growth in the assay on HCT-15 colon was 94.9%; in the assay on HT29 colon it was 109%; with SNB-19 CNS, 97%; in the assay with U251 CNS, 93.9%; in the assay on PC-3 prostate, 77.4%; in the assay with SK-MEL-5 melanoma, 100%. The growth was 91.7% in the assay on UACC-62 melanoma; 89.7% with LOX IMVI melanoma; 109% in the assay with SK-MEL-2 melanoma; 88.5% in the assay on SN12C renal; 57.4% with UO-31 renal; 129% with TK-10 renal. The growth was 96.5% with ACHN renal; 86.7% in the assay with CAKI-1 renal; 65.1% with A498 renal; 54.7% with CCRF-CEM leukemia; 70.3% in the assay on MOLT-4 leukemia.
For `COc1ccc(-n2c(=S)sc3c(Cl)nc(C)nc32)c(OC)c1`, the growth in the assay with HCT-15 colon was 21%; in the assay with HT29 colon it was -7.41% (active); with SNB-19 CNS, 12.5%; in the assay on U251 CNS it was -39.6% (active); in the assay on PC-3 prostate, 56.5%; with SK-MEL-5 melanoma, 80.1%. The growth in the assay on UACC-62 melanoma is 51.6%; in the assay with LOX IMVI melanoma it was -81.9% (active); in the assay with SK-MEL-2 melanoma, 23.2%; with EKVX NSCLC, 49.3%; with SN12C renal it was 27%; with UO-31 renal, -36.2% (active). Also, the growth with TK-10 renal is 45.7%; in the assay with ACHN renal, 56.8%; in the assay on CAKI-1 renal it was -41.8% (active); in the assay on A498 renal, 110%; with CCRF-CEM leukemia it was -1.34% (active); in the assay with MOLT-4 leukemia, -1.97% (active).
Turning to `CCOC(=O)c1cc(C(=O)c2cc(OC)c(OC)c(OC)c2)n2c1ccc1ccccc12`, the growth is 25.7% with HCT-15 colon; 9.65% (active) with HT29 colon; 35.1% with SNB-19 CNS; 49% with U251 CNS; 21.9% in the assay on PC-3 prostate; 9.89% (active) in the assay on SK-MEL-5 melanoma. In addition, the growth was 32.1% with UACC-62 melanoma; 40.4% in the assay with LOX IMVI melanoma; 50.2% in the assay on SK-MEL-2 melanoma; 52.2% in the assay on EKVX NSCLC; 25.3% in the assay on SN12C renal; 32.2% with UO-31 renal. Further, the growth in the assay on TK-10 renal is 80.6%; in the assay on ACHN renal it was 33.5%; with CAKI-1 renal, 27.3%; in the assay on A498 renal, -10.9% (active); with CCRF-CEM leukemia it was 8.36% (active); with MOLT-4 leukemia, 33.4%.
In the case of `COc1ccc(-c2c(N)n[nH]c2-c2cc(OC)c(OC)c(OC)c2)cc1`, the growth in the assay on HCT-15 colon is 24.6%; with HT29 colon it was 4.25% (active); with SNB-19 CNS, 35.9%; in the assay with U251 CNS it was 23.5%; in the assay on PC-3 prostate, 40.9%; with SK-MEL-5 melanoma it was 0.844% (active). In addition, the growth in the assay on UACC-62 melanoma is 25.7%; in the assay with LOX IMVI melanoma, 43.2%; in the assay on SK-MEL-28 melanoma, 50.4%; in the assay with EKVX NSCLC, 48%; in the assay with SN12C renal, 38.5%; in the assay on UO-31 renal it was 27.3%. Further, the growth with TK-10 renal was 59.8%; with ACHN renal, 40%; in the assay with CAKI-1 renal it was 57%; in the assay on A498 renal, -3.53% (active); in the assay on MOLT-4 leukemia it was 25.4%.
